A selection: hits, their analogues and other compounds. The true share with any hit is near 4.2%.
Mac1 fbg enh: enhancers of human CD11b/CD18 binding to fibrinogen; K562 CD11b/CD18 adhesion to fibrinogen, ATPlite luminescence; P05107+P11215; 93,000 tested, 0.07% active; AID 1499; activation, % at 10 µM;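 active means 10 µM primary screen giving 50% or more activity, confirmed by 40% or more on retest at that dose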
Cav3 T inh: human Cav3.2 channel inhibition, primary screen; O95180; Cav3.2-expressing cells, Fluo-4 calcium fluorescence FDSS; stronger effect = lower value; B-score at 10 µM; 100,000 tested, 4% active; AID 449739;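 active means single-dose well whose peak fluorescence ratio is a statistical outlier from its plate by either plate-standardised score or position-corrected B-score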
Ec RNAP inh: blocks E. coli RNA polymerase transcription; P0A8V2; fluorescence transcription assay; inhibition, %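 (tested at 10 µM)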; 62,000 tested, 0.2% active; AID 559; in the data active means inhibition above about 20%;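 further: 0% = enzyme without compound and 100% = no enzyme blank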
CD11b adhes inh: blocks human CD11b/CD18 adhesion to fibrinogen. P05107+P11215. K562 CD11b/CD18 adhesion to fibrinogen, ATPlite luminescence; Mn2+ added to activate the integrin. inhibition, % at 10 µM. 93,000 tested, 0.54% active. AID 1497;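 active means primary inhibition of 50% or more at 10 µM, then 40% or more on retest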
Pyk2 oligo antag: antagonists of human Pyk2 oligomerization; Q293 cells, Pyk2 FERM NanoBiT luminescence; stronger effect = lower value; z-score (the deposit names both 25 µM and 10 µM); 99,000 tested, 0.83% active; AID 1347419;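 active means Z-score of -3 or lower, scaled per plate to the spread of control and sample wells; inactive means z-score above -3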;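 further: negative z-score means lost luminescence so less FERM oligomerization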
Starred values were filed as active, the others as inactive; · = not tested or not shown.

SMILES | Mac1 fbg enh | Cav3 T inh | Ec RNAP inh | CD11b adhes inh | Pyk2 oligo antag
COC(=O)c1cccc(-n2nnnc2SCC(=O)Nc2nc3c(s2)CCCC3)c1 | 6 | -4.8* | 6 | 2 | 0.97
CN1CCN(CCC(=O)Nc2cccc(F)c2)CC1 | -4 | -5* | 6 | -5 | 1.6
COc1ccc(C2C=C(c3cccs3)Nc3nc(CCCO)nn32)cc1 (configuration not stated) | 0 | -12* | -13 | 1 | ·
COc1ccc(-n2c(COc3ccc(C)cc3)nnc2SCc2ccc(C#N)cc2)cc1 | -1 | -2.6 | · | -2 | -1
CCc1nnc(NS(=O)(=O)c2ccc(NC(=S)NC(=O)/C=C/c3ccc(C(C)C)cc3)cc2)s1 | · | -0.21 | · | · | -1.1
CC(C)Nc1cc(N2CCCC2)ccc1[N+](=O)[O-] | -1 | 0.82 | · | 6 | -3*
Cc1cccc(N2CCN(C(=O)c3c(C)nn(Cc4ccccc4Cl)c3C)CC2)c1C | -4 | -5.5* | · | 52* | 0.24
FC(F)Sc1ccc(NC(=S)NCC2CCCCC2)cc1 | -10 | -5.7* | · | 92* | 0.08
CC1CCC(NC(=O)CN2CCCN(Cc3ccc(F)cc3Cl)C2=O)CC1 (configuration not stated) | -6 | -3.9* | 0 | 12 | -0.11
Cc1onc(-c2ccccc2Cl)c1C(=O)OCC(=O)N1CCCc2ccccc21 | 0 | -7.4* | · | -10 | -1.7
CCc1ccc(NC(=O)C2(c3ccccc3)CC2(Cl)Cl)cc1 (configuration not stated) | · | -2.8 | · | · | -3.1*
Cc1ccc2nc(SCC(=O)Nc3ccc4c(c3)OCCO4)[nH]c2c1 | -2 | -1.5 | · | 0 | -0.74
CCC1(CC)C(=O)N(C)C(=O)NC1=Nc1ccc(OC)cc1 | -1 | 1.2 | · | 12 | 0.19
Cc1cc(=O)oc(C)c1C(=O)N1CCc2c([nH]c3ccccc23)C1C(C)C (configuration not stated) | -3 | 0.0088 | 0 | -10 | ·
CC(=O)Nc1cc(C(=O)N2CCc3ccccc3C2)ccc1Sc1ccc(Cl)cc1 | 2 | · | · | 30 | ·
COc1ccccc1Nc1nc(N)nc(CN2CCC(Cc3ccccc3)CC2)n1 | 4 | -5.2* | · | -21 | 0.41
Cc1ccc(CNC(=O)C2CC3Cn4c(nc5cc6ccccc6cc54)C3N2C)o1 (configuration not stated) | · | 0.31 | · | · | ·
CCC(C(=O)NC1CCCC1)N(C(=O)Cn1nnc(-c2ccc(C)cc2)n1)C1CCCC1 (configuration not stated) | · | -6.5* | · | · | 0.45
Cc1ccc(S(=O)(=O)N2CCC(=O)N(C(COCc3cccc(C(F)(F)F)c3)C(C)C)CC2)cc1 (configuration not stated) | · | -0.61 | · | · | ·
Cc1ccc2cccc(S(=O)(=O)N3CCN(c4cccc(Cl)c4)CC3)c2n1 | -1 | -2.9 | 3 | 13 | -3.1*
CCOC(=O)c1[nH]c(C)c(C(=O)OCC(=O)N2CC(=O)Nc3ccccc32)c1C | -1 | · | · | 4 | ·
Cn1cccc1Cc1nnc(SCC(=O)NCc2ccccc2)n1-c1ccc(F)cc1 | -3 | -0.94 | -2 | 12 | ·
Cn1cccc1Cc1nnc(SCC(=O)NCc2ccc(F)cc2)n1-c1ccc(F)cc1 | -3 | -4.1 | -11 | 0 | ·
Cc1[nH]c2ccccc2c1SCCNC(=O)c1ccc(Br)o1 | · | -4.1* | · | · | -1.2
CC(C)CC(=O)NC(=S)Nc1cc(C(F)(F)F)ccc1N1CCOCC1 | 4 | · | · | -12 | ·
SMILES | Mac1 fbg enh | Cav3 T inh | Ec RNAP inh | CD11b adhes inh | Pyk2 oligo antag
Cc1cc(C)n(C(=O)c2cc3c(s2)CCCC3)n1 | · | -0.044 | · | · | 0.44
CCOC(=O)CSC1=C(C#N)C(c2ccc(C)cc2)C(C(=O)OC)C(=O)N1 (configuration not stated) | -2 | 0.85 | 7 | 3 | 0.57
CNC(=O)[C@@H]1C[C@H]1[C@@H](NC(=O)CNC(=O)OCc1ccccc1)c1ccccc1 | · | 1.6 | · | · | ·
Cc1ccc(S(=O)(=O)Nc2nc3ccccc3nc2NCc2ccco2)cc1 | · | -2.5 | 5 | · | 0.7
COc1ccc(CCn2nnc(-c3ccc(NC(C)=O)c(Cl)c3)n2)cc1 | · | 0.11 | · | · | 0.11
CN(CC(=O)Nc1ccc(N2CCOCC2)cc1)CC(=O)Nc1ccccc1C#N | -1 | · | · | 8 | ·
COc1ccc(N=C2NC(=O)S/C2=C\c2ccc(N(C)C)cc2)cc1 | -1 | -0.39 | · | -4 | -3.1*
CCN1CCN(CCCNC(=O)C2c3ccccc3C(=O)N(C)C2c2ccc(OC)cc2)CC1 (configuration not stated) | -4 | -5.6* | 4 | -3 | 6.4
CC(O)[C@H]1CNC(=O)C(=O)N1CC1(c2ccccc2)CC1 (some centres not stated) | · | -1.3 | · | · | ·
CCc1ccc(-c2cc(C(=O)Nn3cnnc3)c3ccccc3n2)cc1 | -7 | 0.66 | · | 78* | 0.24
Cc1cc(OC(C)C(=O)N/N=C/CC(C)c2ccccc2)ccc1Cl (configuration not stated) | 0 | -6.5* | · | 13 | 3.6
c1cncc(-c2nc3ccccc3[nH]2)c1 | · | 0.047 | · | · | 0.38
COCCn1c(SCC(=O)Nc2sccc2C(N)=O)nc2cc(Cl)ccc2c1=O | -2 | · | · | -12 | -3*
COc1cc([N+](=O)[O-])ccc1NC(=O)CCCOc1cc(C)ccc1C | 8 | · | · | 16 | ·
CN(c1ccc(C(=O)O)cc1)S(=O)(=O)c1ccccc1 | -1 | -0.4 | 14 | -2 | 0.94
CCOC(=O)C1=C(C)N=C2SC(C)C(=O)N2C1c1ccc(OCC)c(OCC)c1 (configuration not stated) | -5 | -0.69 | 8 | -26 | 1.3
CCCCCOC(=O)c1cc(=O)[nH]c2ccccc12 | -2 | · | 2 | 10 | -3.5*
CCN1C(=O)/C(=C/c2ccc(OC)c(OC)c2)N=C1SCC(=O)NCc1ccco1 | · | · | · | · | 0.21
O=C(Nc1nc2cc(Cl)ccc2s1)C1CCCN(S(=O)(=O)c2cccc3cccnc23)C1 (configuration not stated) | 32 | -0.32 | · | 4 | ·
COc1cc(C2=CCN(C(C)=O)CC2)ccc1OC(C)=O | · | 1.2 | · | · | ·
CC1=C(C(=O)Nc2ccccc2)C(c2ccccc2)N2C(=O)CSC2=N1 (configuration not stated) | -6 | -11* | 2 | 18 | 0.8
COc1ccc(S(=O)(=O)N(CC(=O)N/N=C/c2cccs2)c2ccc(C)cc2)cc1OC | -2 | -6.1* | · | 8 | -2.5
O=C(NNC1=C(C(=O)C(F)(F)F)CCC1)c1cccc(O)c1 | · | -0.65 | · | · | -1
COc1ccc(C2=NN(C(C#N)c3ccc(OC)cc3)C(c3ccccc3)C2)cc1 (configuration not stated) | · | · | · | · | -0.08
CC(C)OCCCN1CN(S(=O)(=O)c2cccc(Cl)c2)c2nc3ccccc3nc21 | · | -2 | · | · | 0.56
SMILES | Mac1 fbg enh | Cav3 T inh | Ec RNAP inh | CD11b adhes inh | Pyk2 oligo antag
COc1ccc(CNc2nc3ccccc3n2Cc2ccccc2)cc1OC | · | -5.4* | · | · | 1.4
CCn1c(SCC#N)nc2c(c1=O)C1(CCCC1)Cc1ccccc1-2 | -2 | -6.9* | · | 20 | -2.4
O=C(CN1CCN(C(c2ccccc2)c2ccccc2)CC1)NC(=O)NCc1ccco1 | 6 | -5.1* | 5 | -5 | -0.99
Cc1nn(CC(=O)Nc2ccc(S(=O)(=O)N(C)C)cc2)c(C)c1[N+](=O)[O-] | 1 | · | · | -5 | ·
COc1ccc(-n2c(Cc3cccn3C)nnc2SCC(=O)Nc2cccc(NC(C)=O)c2)cc1 | -6 | -1.7 | -1 | 23 | 2
O=C(NCc1nc2ccccc2[nH]1)C1=C[C@@H](c2ccc(C(F)(F)F)cc2)C[C@@H](OCc2ccc(CO)cc2)O1 | · | -2.5 | · | · | ·
COCCCNC(=O)C(C#N)c1nc2ccccc2nc1N1CCN(Cc2ccccc2)CC1 (configuration not stated) | 0 | -9* | 0 | 3 | -1.9

High-throughput results: PubChem BioAssay, several laboratories
